Source: PubChem BioAssay (EPA / NIEHS)
Results filed as inconclusive are left out. The source made the active and inactive calls. The calls were made as follows, unless noted: active = hit-call score of the fitted dose curve at least 0.9, where 1 is the maximum; inconclusive = response in the unintended direction; inactive = score below 0.9.

Key:
[1] = biological target: Cellular tumor antigen p53 (Homo sapiens) (UniProt P04637); experiment: TOX21_p53_BLA_p2_ratio: Tox21 HCT-116 p53 Agonism Beta-lactamase Assay, Ratio, Phase 2 (AID 2283592)
Sequence of Cellular tumor antigen p53 (Homo sapiens) (P04637 whole entry, looked up): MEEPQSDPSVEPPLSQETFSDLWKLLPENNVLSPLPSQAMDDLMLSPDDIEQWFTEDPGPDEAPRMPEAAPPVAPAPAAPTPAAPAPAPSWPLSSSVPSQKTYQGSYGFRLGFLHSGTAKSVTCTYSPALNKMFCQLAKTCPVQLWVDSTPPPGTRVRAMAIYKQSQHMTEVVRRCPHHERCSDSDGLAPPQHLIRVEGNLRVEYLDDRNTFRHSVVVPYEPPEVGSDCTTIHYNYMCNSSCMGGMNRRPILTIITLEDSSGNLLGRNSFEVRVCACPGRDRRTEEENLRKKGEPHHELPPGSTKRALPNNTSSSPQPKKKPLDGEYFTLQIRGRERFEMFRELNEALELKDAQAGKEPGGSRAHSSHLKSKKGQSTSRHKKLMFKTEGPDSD
Outline: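 Readout: blue/green (460/530 nm) FRET emission ratio after 2 h CCF4-AM loading at room temperature, excitation 405 nm. HCT116 p53 bla cells, 16 h compound exposure at 37C, 5% CO2; agonist direction fitted against DMSO baseline.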

[2] = TOX21_p53_BLA_p5_viability: Viability Assessment in the Tox21 HCT-116 p53 Agonism Beta-lactamase Assay, Phase 5 (AID 2283600)
Outline: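 ATP luminescence (CellTiter-Glo, 30 min, RT) served as the viability read-out, with loss of signal indicating cytotoxicity. Compounds in DMSO were pinned at a 217-fold dilution onto 4000 cells/well and incubated 16 h, 37C.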

[3] = biological target: Cellular tumor antigen p53 (Homo sapiens) (UniProt P04637); experiment: TOX21_p53_BLA_p5_ratio: Tox21 HCT-116 p53 Agonism Beta-lactamase Assay, Ratio, Phase 5 (AID 2283599)
Outline: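 HCT-116 cells carrying a p53-inducible beta-lactamase reporter were seeded at 4000 cells/well and dosed after 5 h with compound in DMSO (217-fold dilution). After 16 h at 37C, CCF4-AM substrate was added for 2 h, and the 460/530 nm emission ratio was scored as gain-of-signal versus DMSO.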

[4] = biological target: Cellular tumor antigen p53 (Homo sapiens) (UniProt P04637); experiment: TOX21_p53_BLA_p4_ratio: Tox21 HCT-116 p53 Agonism Beta-lactamase Assay, Ratio, Phase 4 (AID 2283601)
Outline: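 HCT116 cells carrying an inducible beta-lactamase reporter were plated at 4000 cells/well, rested 5 h, then exposed to compounds in DMSO (217-fold dilution) for 16 h at 37C. CCF4-AM substrate was loaded 2 h at room temperature; 460/530 nm emission ratio scored gain-of-signal versus DMSO.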

THRA (gene 7067) = THRA (gene 7067) (UniProt P10827); experiment: TOX21_TRA_COA_Agonist_Followup_ratio: Tox21 Thyroid Hormone Receptor alpha Agonism through Coactivator Recruitment Follow-Up Assay, Ratio (AID 2283948; active = hit-call score of the fitted dose curve at least 0.9, where 1 is the maximum; inactive = score below 0.9)
Sequence of THRA (gene 7067) (P10827 whole entry, looked up, the tested form may be a part): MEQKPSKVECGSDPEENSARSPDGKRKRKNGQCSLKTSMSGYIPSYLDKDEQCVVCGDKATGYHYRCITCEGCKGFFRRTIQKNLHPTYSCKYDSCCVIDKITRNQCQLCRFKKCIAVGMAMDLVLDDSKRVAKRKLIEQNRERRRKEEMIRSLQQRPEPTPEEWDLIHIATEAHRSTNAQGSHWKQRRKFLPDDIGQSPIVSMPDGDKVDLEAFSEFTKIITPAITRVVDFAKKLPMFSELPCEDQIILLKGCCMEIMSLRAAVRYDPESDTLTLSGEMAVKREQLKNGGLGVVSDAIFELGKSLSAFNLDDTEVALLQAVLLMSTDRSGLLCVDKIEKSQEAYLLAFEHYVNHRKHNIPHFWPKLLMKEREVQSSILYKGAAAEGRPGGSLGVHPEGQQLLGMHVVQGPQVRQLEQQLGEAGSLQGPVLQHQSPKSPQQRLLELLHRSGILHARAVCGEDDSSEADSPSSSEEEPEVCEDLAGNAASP
Outline: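 GST-TRa LBD 2.5 nM + 0.10% BSA + cpd; add fluorescein-SRC-2 200 nM, Tb-anti-GST 2 nM. TR-FRET ex 340, em 520/495 ratio. Norm: DMSO 0%, T3 100%; gain-of-signal fit.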

THRB (gene 7068) [5] = biological target: THRB (gene 7068) (UniProt P10828); experiment: TOX21_TRB_BLA_Agonist_Followup_ratio: Tox21 Thyroid Hormone Receptor beta Agonism Beta-lactamase (BLA) Follow-Up Assay, Ratio (AID 2283954)
Sequence of THRB (gene 7068) (P10828 whole entry, looked up, the tested form may be a part): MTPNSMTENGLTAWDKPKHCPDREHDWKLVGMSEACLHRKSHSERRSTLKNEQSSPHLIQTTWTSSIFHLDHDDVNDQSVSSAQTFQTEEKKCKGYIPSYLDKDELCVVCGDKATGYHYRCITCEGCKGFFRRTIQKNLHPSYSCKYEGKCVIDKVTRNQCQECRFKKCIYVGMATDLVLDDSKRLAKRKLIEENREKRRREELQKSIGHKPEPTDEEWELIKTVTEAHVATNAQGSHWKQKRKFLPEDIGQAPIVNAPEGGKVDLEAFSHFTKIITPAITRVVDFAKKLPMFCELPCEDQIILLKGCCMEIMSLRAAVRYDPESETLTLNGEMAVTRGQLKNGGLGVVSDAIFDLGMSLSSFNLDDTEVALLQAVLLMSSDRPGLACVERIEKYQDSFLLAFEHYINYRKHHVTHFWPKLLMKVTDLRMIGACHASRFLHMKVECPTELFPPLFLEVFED
Outline: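 Agonist mode: compounds (11-point, triplicate) incubated 18 h with HEK293T cells carrying GAL4-DBD/human TRβ-LBD and UAS-β-lactamase. Blue/green (460/530 nm) FRET ratio read after 2 h CCF4-AM loading; CellTiter-Glo viability run in the same plates.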

THRB (gene 7068) [6] = biological target: THRB (gene 7068) (UniProt P10828); experiment: TOX21_TRB_COA_Agonist_Followup_ratio: Tox21 Thyroid Hormone Receptor beta Agonism through Coactivator Recruitment Follow-Up Assay, Ratio (AID 2283963; active = hit-call score of the fitted dose curve at least 0.9, where 1 is the maximum; inactive = score below 0.9)
Outline: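 GST-TRb LBD 5.0 nM + 0.10% BSA + cpd; add fluorescein-SRC-2 200 nM / Tb anti-GST Ab 2 nM; TR-FRET ex 340, em 520:495; norm DMSO 0%, T3 100%.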

[7] = biological target: Retinoic acid receptor RXR-alpha (Homo sapiens) (UniProt P19793); experiment: TOX21_TR_RXR_BLA_Agonist_Followup_ratio: Tox21 Thyroid Hormone Receptor beta Retinoid X Receptor alpha (RXRa) Agonism Beta-lactamase (BLA) Follow-Up Assay, Ratio (AID 2283968)
Sequence of Retinoic acid receptor RXR-alpha (Homo sapiens) (P19793 whole entry, looked up): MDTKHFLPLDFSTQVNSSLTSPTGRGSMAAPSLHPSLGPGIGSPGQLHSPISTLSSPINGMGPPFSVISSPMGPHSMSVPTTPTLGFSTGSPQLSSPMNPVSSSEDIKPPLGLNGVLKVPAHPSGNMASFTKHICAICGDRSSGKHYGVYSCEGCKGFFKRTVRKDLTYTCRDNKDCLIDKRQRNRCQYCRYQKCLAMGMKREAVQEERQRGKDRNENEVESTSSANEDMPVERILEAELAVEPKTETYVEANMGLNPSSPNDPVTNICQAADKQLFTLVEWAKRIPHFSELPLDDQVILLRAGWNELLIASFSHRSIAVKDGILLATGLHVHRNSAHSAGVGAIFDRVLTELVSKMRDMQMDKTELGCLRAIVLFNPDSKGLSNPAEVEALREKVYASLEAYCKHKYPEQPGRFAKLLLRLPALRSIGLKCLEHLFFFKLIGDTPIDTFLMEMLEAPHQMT
Outline: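 Read-out: blue/green (460:530 nm) FRET ratio from cleaved vs uncleaved CCF4 substrate, fitted for gain of signal relative to DMSO. Cells: HEK293T with RXRa-UAS-bla reporter; 16 h compound exposure, 11 concentrations, triplicate.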

[8] = CCTE_Harrill_HTTr_Viability_MCF7: CCTE's 6-hour Cell Viability Assessment for the High-Throughput Transcriptomics (HTTr) Platform, in MCF-7 cells cultured in DMEM + 10% fetal bovine serum, Harrill Lab (AID 2284010; active = hit-call score of the fitted dose curve at least 0.9, where 1 is the maximum; inactive = score below 0.9)
Outline: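 PI exclusion, high-content imaging; 8-pt dilution series, 6 h exposure; bidirectional fit vs DMSO (neg. ctrl/baseline); gain of signal = loss of membrane integrity.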

[9] = CCTE_Harrill_HTTr_Apoptosis_MCF7: CCTE's 6-hour Apoptosis Assessment for the High-Throughput Transcriptomics (HTTr) Platform, in MCF-7 cells cultured in DMEM + 10% fetal bovine serum, Harrill Lab (AID 2284011; active = hit-call score of the fitted dose curve at least 0.9, where 1 is the maximum; inactive = score below 0.9)
Outline: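 Read-out: CellEvent Caspase 3/7 Green signal by high content imaging, gain-of-signal indicating apoptosis. MCF-7 cells, DMEM + 10% FBS, eight-point dilution series, 6 h exposure. Curves fitted bidirectionally relative to DMSO negative control.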

[10] = TOX21_p53_BLA_p3_viability: Viability Assessment in the Tox21 HCT-116 p53 Agonism Beta-lactamase Assay, Phase 3 (AID 2283593);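 also: cells exposed to compound for 16 h before reading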
Outline: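 HCT-116 cells (4000/well) rested 5 h at 37C, then got DMSO compounds by pin tool (217-fold dilution) for 16 h at 37C, 5% CO2. After the bla read, CellTiter-Glo was added and luminescence read at 30 min, room temperature.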

[11] = biological target: Cellular tumor antigen p53 (Homo sapiens) (UniProt P04637); experiment: TOX21_p53_BLA_p3_ratio: Tox21 HCT-116 p53 Agonism Beta-lactamase Assay, Ratio, Phase 3 (AID 2283596)
Outline: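 Cells were seeded at 4000/well, rested 5 h at 37C, then dosed with DMSO compound solutions (217-fold dilution) for 16 h. CCF4-AM substrate was loaded for 2 h at room temperature, and the 460/530 nm emission ratio was fitted for gain of signal versus DMSO.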

[12] = TOX21_p53_BLA_p4_viability: Viability Assessment in the Tox21 HCT-116 p53 Agonism Beta-lactamase Assay, Phase 4 (AID 2283597);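 also: hits lower the luminescence signal meaning cytotoxicity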
Outline: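 ATP content by CellTiter-Glo luminescence, 30 min RT, read after the beta-lactamase ratio step. Cells: HCT116, 4000/well, compound added after 5 h, exposure 16 h at 37C. Signal loss = reduced viability.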

With O=Cc1ccc(C(=O)O)cc1 the outcome [1] was “inactive” and the outcome [2] was “inactive”.
For CC(C)S, the outcome [1] was “inactive”, the outcome [3] was “inactive” and the outcome [2] was “inactive”. For the same molecule, the outcome [4] was “inactive”.
For CCCCCCCCCCCCCCCCN(C)C, the outcome [1] was “inactive”, the outcome [2] was “inactive” and the outcome [4] was “inactive”.
For CCCC(=O)C(=O)O, the outcome [1] was “inactive”, the outcome [3] was “inactive” and the outcome [2] was “inactive”. For the same molecule, the outcome [4] was “inactive”.
In the case of COC(=O)NCCC[Si](OC)(OC)OC, the outcome [1] is reported as “inactive” and the outcome [2] is reported as “inactive”.
In the case of O=[N+]([O-])c1c(Cl)cc(Cl)cc1Cl, the outcome [1] is reported as “inactive” and the outcome [2] is reported as “inactive”.
With CC1COc2c(N3CCN(C)CC3)c(F)cc3c(=O)c(C(=O)O)cn1c23 (stereo not given) the outcome [1] was “inactive”, the outcome [3] was “inactive” and the outcome [4] was “inactive”.
For CCCN(CCC)C(=O)C(CCC(=O)O)NC(=O)c1ccccc1 (stereo not given), the outcome [1] was “inactive” and the outcome [2] was “inactive”.
For CC(=O)Nc1ncc([N+](=O)[O-])s1, the outcome [1] was “inactive”, the outcome [3] was “inactive” and the outcome [2] was “inactive”. The outcome [4] was “inactive”.
With C=CCCCCCCCC the outcome [1] was “inactive”, the outcome [2] was “inactive” and the outcome [4] was “inactive”.
For O=C(O)CCNC(=O)c1ccccc1, the outcome [1] was “inactive”, the outcome [3] was “inactive” and the outcome [4] was “inactive”. For the same molecule, the AC50 (THRA (gene 7067)) was 15.2 µM (active), the AC50 (THRB (gene 7068) [5]) was 12.6 µM (active) and the AC50 (THRB (gene 7068) [6]) was 16.1 µM (active). The outcome [7] was “inactive”.
With NS(=O)(=O)c1cc2c(cc1Cl)NC(Cc1ccccc1)NS2(=O)=O (stereo not given) the outcome [1] was “inactive” and the outcome [2] was “inactive”.
In the case of Cc1ccc2cccnc2c1, the outcome [1] is reported as “inactive”, the outcome [3] is reported as “inactive” and the outcome [2] is reported as “inactive”. For the same molecule, the outcome [4] was “inactive”.
With [K+] the outcome [1] was “inactive”, the outcome [3] was “inactive” and the outcome [4] was “inactive”. For the same molecule, the outcome [8] was “inactive” and the outcome [9] was “inactive”.
For C=CC(=O)OCCOCCOCCOCCOC(=O)C=C, the outcome [1] was “inactive”, the outcome [3] was “inactive” and the outcome [4] was “inactive”.
With NC(=O)c1ccccc1[N+](=O)[O-] the outcome [1] was “inactive”, the outcome [3] was “inactive” and the outcome [4] was “inactive”.
With O=C(O)c1cc2cc(Cc3cccnc3)ccc2o1 the outcome [1] was “inactive” and the outcome [2] was “inactive”.
In the case of CCCCCCCCCCCCCCCC/C=C/C1CC(=O)OC1=O (stereo not given), the outcome [1] is reported as “inactive”, the outcome [3] is reported as “inactive” and the outcome [4] is reported as “inactive”.
With CN(C)Cc1ccccc1 the outcome [1] was “inactive”, the outcome [3] was “inactive” and the outcome [2] was “inactive”. The outcome [4] was “inactive”.
With O=C(NCCc1c[nH]c2ccccc12)c1cccnc1 the outcome [1] was “inactive”, the outcome [3] was “inactive” and the outcome [2] was “inactive”. For the same molecule, the outcome [4] was “inactive”.
For CO[C@@]1(NC(=O)C(C(=O)O)c2ccc(O)cc2)C(=O)N2C(C(=O)O)=C(CSc3nnnn3C)CO[C@@H]21 (stereo not given in full), the outcome [1] was “inactive”, the outcome [3] was “inactive” and the outcome [2] was “inactive”. The outcome [4] was “inactive”.
With c1ccc2c(c1)Sc1ccccc1N2CCN1CCCC1 the outcome [1] was “inactive”, the outcome [3] was “inactive” and the outcome [4] was “inactive”.
With CC(C)N=C=NC(C)C the outcome [1] was “inactive”, the outcome [3] was “inactive” and the outcome [2] was “inactive”. For the same molecule, the outcome [4] was “inactive”.
In the case of Cc1ccc2ccccc2c1[N+](=O)[O-], the outcome [1] is reported as “inactive”, the outcome [3] is reported as “inactive” and the outcome [4] is reported as “inactive”.
For COc1ccc2cc([C@H](C)CO)ccc2c1, the outcome [1] was “inactive”, the outcome [3] was “inactive” and the outcome [2] was “inactive”. The outcome [4] was “inactive”.
With CCCCCCCCCCCCCCC1CO1 (stereo not given) the outcome [1] was “inactive”, the outcome [3] was “inactive” and the outcome [4] was “inactive”.
For CC(C)(C)NCC(O)COc1cccc2c1C[C@H](O)[C@H](O)C2 (stereo not given in full), the outcome [1] was “inactive”, the outcome [3] was “inactive” and the outcome [2] was “inactive”. The outcome [4] was “inactive”.
In the case of CC1(C)S[C@@H]2[C@H](NC(=O)C(C(=O)Oc3ccc4c(c3)CCC4)c3ccccc3)C(=O)N2[C@H]1C(=O)O (stereo not given in full), the outcome [1] is reported as “inactive”, the outcome [3] is reported as “inactive” and the outcome [4] is reported as “inactive”.
In the case of CC(C)C(=O)c1c(C(C)C)nn2ccccc12, the outcome [1] is reported as “inactive”, the outcome [3] is reported as “inactive” and the outcome [4] is reported as “inactive”.
In the case of N=C(N)c1ccccc1, the outcome [1] is reported as “inactive”, the outcome [2] is reported as “inactive” and the outcome [4] is reported as “inactive”.
With CCCOC(=O)c1ccc(N)cc1 the outcome [1] was “inactive” and the outcome [4] was “inactive”.
In the case of CCOc1ccccc1N, the outcome [1] is reported as “inactive” and the outcome [4] is reported as “inactive”.
For CNS(=O)(=O)Cc1ccc2[nH]cc(CCN(C)C)c2c1, the outcome [10] was “inactive”, the outcome [11] was “inactive” and the outcome [12] was “inactive”. For the same molecule, the outcome [3] was “inactive” and the outcome [2] was “inactive”.
For COc1ccc2c(c1)C(=O)N(CCc1ccc(S(=O)(=O)NC(=O)NC3CCCCC3)cc1)C(=O)C2(C)C, the outcome [1] was “inactive” and the outcome [4] was “inactive”.
With CCCC(C)CO (stereo not given) the outcome [1] was “inactive” and the outcome [4] was “inactive”.
With FC(F)(F)C(Cl)(Cl)Cl the outcome [1] was “inactive”, the outcome [2] was “inactive” and the outcome [4] was “inactive”.
For O=C(O)CC/C=C\CC[C@@H]1[C@@H](N2CCCCC2)[C@@H](O)C[C@@H]1OCc1ccc(-c2ccccc2)cc1, the outcome [10] was “inactive” and the outcome [11] was “inactive”.
With C=C(C)C(=O)OCCCCCCCC(C)C the outcome [10] was “inactive”, the outcome [11] was “inactive” and the outcome [12] was “inactive”. For the same molecule, the outcome [3] was “inactive” and the outcome [2] was “inactive”.
In the case of C=C(C)C(=O)OCCOCC, the outcome [10] is reported as “inactive”.
With COc1cc2c(cc1OC)C(C(C(=O)N(CCc1ccc(OC)c(OC)c1OC)CCc1ccc(OC)c(OC)c1OC)c1ccccc1)=NCC2 (stereo not given) the outcome [10] was “inactive”, the outcome [11] was “inactive” and the outcome [12] was “inactive”. The outcome [3] was “inactive”, the outcome [2] was “inactive” and the outcome [4] was “inactive”.
